# Screening results as filed in PubChem.
# Rows were chosen to be rich in hits. Some 2.7% of all compounds tested hit in one or more screens of this group.
# BRCA1 expr act: increases BRCA1 expression | MCF7-BRCA1-FFLuc reporter, luminescence, 48 h; response scale: scaled: vehicle 0%, 10 µM genistein 100% | Potency, µM (series often up to 46.1 µM), for inactives: at the top dose activation, actives largely listed as activators | 1.1% of 380,000 active | AID 624202; note: nearly all actives have a fitted effect of over 80% in size
#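 Quantitative HTS in MCF7 cells stably reporting BRCA1 expression via firefly luciferase. Compound treatment lasts 48 h at 37 °C in phenol-red free MEM. Activation is expressed relative to genistein at 10 microM and DMSO.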
# GLP1R inv ag: inverse agonists of human GLP-1 receptor. P43220. HEK293 GLP-1R CRE-luciferase, luminescence, 24 h; GLP-1R form is constitutively active. Potency, µM (doses to about 38.3 µM), for the others: top-dose activity change, negative = inhibition, actives largely listed as inhibitors. 1.6% of 410,000 active. AID 624417; note: % is set by controls: 0 for no effect and ±100 for the full control effect; nearly all actives have a fitted effect of over 55% in size
# Target sequence (P43220 whole entry, looked up): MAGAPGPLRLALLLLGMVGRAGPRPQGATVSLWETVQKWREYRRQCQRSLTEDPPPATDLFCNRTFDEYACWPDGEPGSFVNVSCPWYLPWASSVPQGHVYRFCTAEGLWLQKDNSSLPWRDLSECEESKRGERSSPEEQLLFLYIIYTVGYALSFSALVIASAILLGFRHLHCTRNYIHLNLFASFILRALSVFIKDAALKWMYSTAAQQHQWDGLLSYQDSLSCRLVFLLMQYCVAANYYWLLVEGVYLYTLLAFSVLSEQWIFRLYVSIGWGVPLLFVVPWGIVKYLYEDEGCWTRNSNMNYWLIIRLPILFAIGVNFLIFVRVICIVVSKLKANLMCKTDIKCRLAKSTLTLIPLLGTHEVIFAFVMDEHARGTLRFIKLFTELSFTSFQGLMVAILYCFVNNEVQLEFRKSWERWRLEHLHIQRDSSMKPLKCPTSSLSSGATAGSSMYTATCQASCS
#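 qHTS in 1536-well format: reporter HEK293 cells expressing constitutive GLP-1R activity in DMEM + 10% Nu serum, 24 hr with compounds at 37 deg C, luminescence read after 12 min with detection reagent.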
# HEK293 tox: cytotoxicity counter-screen for GLP-1 receptor inverse agonists; HEK293 cAMP-luciferase reporter cells, luminescence, 24 h; Potency, µM (titrated, usually from 38.3 µM), for the others: top-dose activity change, negative = inhibition, most hits filed as inhibitors; AID 624418; 0.13% of 410,000 active;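 note: loss of luciferase light is scored as toxicity; % is set by controls: 0 for no effect and ±100 for the full control effect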
#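 Cells in DMEM/10% Nu serum/1% pen-strep, 1536-well format. Pre-incubated 12 h, dosed with 23 nL compound, incubated a further 24 h. Luciferase detection, 12 min at room temp, luminescence.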
# GLP-1R agonist: agonists of human GLP-1 receptor; HEK293 GLP-1R CRE-luciferase, luminescence, 4-6 h; cells express a hypersensitive GLP-1R form; AID 624172; P43220; Potency, µM (top dose mostly 45.6 µM), for inactives: top-dose activation, hits mostly activators; 0.007% of 380,000 active; note: % of control where 0% means no effect
# Integrin act MD: integrin-mediated muscular dystrophy alleviation activation. AID 624291. Potency, µM (top dose mostly 38.3 µM), for the others: at the top dose activation, hits mostly activators. alpha7betagal myoblasts, beta-gal FDG fluorescence, 48 h. 0.064% of 350,000 active;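 note: 100% = response of the positive control SU9516; nearly all actives have a fitted effect of over 60% in size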
#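 Alpha7betagal+/- myoblasts (passage 13) were plated 16-24 hr, then exposed to compounds (1:260 dilution of DMSO stock) for 48 hours at 37C. After MPER lysis, β-galactosidase reporter activity was read as FDG fluorescence (ex 480/em 540) after 30 minutes.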
# * marks the source's active call; other numbers are inactive results; ? = inconclusive; / = no result given; [ ] = remark or other dose. Calls come from the whole dose curve; as a rule, active = well fitted curve in the direction sought with a large enough effect; inconclusive = small, poorly fitted or top-dose-only effect, or another doubt; inactive = no such curve, though single readings can be large; an effect the other way counts as inactive or inconclusive. Potency is the fitted concentration of half-maximal effect.
SMILES,BRCA1 expr act,GLP1R inv ag,HEK293 tox,GLP-1R agonist,Integrin act MD
COc1ccc(C(=O)COC(=O)c2cccs2)cc1,13µM*,2%,1%,-10%,4%
CC(=O)Nc1ccc(C(=O)COC(=O)c2c(C)noc2C)c(F)c1,-5%,17%,-1%,-3%,-11%
Cc1ccc(CNC(=O)CN(c2ccc(C(C)C)cc2)S(=O)(=O)c2c(C)n[nH]c2C)cc1,-56%,?,-21%,-3%,/
COc1ccc2ccccc2c1/C=N/Nc1cccc(C(=O)O)c1,3.5µM*,43%,7%,-1%,3%
CCOCc1cc(CN2CCN(c3ccccc3OC)CC2)c(O)c2ncccc12,/,5µM*,-24%,/,/
COc1ccc(-c2nc3ccccc3nc2-c2ccc(OC)cc2)cc1,-2%,?,-12%,19%,19%
O=C1[C@H]2[C@@H](c3ccc(F)cc3)N3C(=O)N(c4cccc(Cl)c4)C(=O)[C@@]3(Cc3ccccc3)[C@H]2C(=O)N1C1CCCCC1,-44%,5.6µM*,3%,-1%,2%
COc1ccc2ccccc2c1/C=N/Nc1ccc(Cl)c(C(=O)O)c1,69%,6%,76%,5%,-18%
CCN(CC)CCN(Cc1cc2cc(C)c(C)cc2[nH]c1=O)C(=S)NCc1ccco1,-1%,10µM*,?,13%,-64%
COc1ccc(N2CCN(S(=O)(=O)CCNC(=O)c3ccc(C(F)(F)F)cc3)CC2)cc1,/,15%,-1%,/,/
CCOC(=O)c1c(C)[nH]c(C)c1S(=O)(=O)N(C)CC(=O)NCc1ccc(Cl)cc1,/,-17%,-3%,/,/
Cc1c2cnn(-c3ccccc3)c(=O)c2c(C)n1CCCC(=O)Nc1cccc(F)c1,22%,-25%,-12%,/,/
CN(C)c1ccc(/C=C/c2ccncc2)cc1,7.9µM*,39%,105%,5%,-26%
COc1ccc(NC(=O)CSc2ccc3nc(-c4ccccc4)cn3n2)c(OC)c1,/,22%,3%,/,/
O=C(CN1CCCCC1)NC(=O)NC1CCCC1,0%,39%,10%,8%,-16%
CSc1cccc(NC(=S)N(CCCN2CCCC2)Cc2cccn2Cc2ccc(Cl)cc2)c1,-88%,3.5µM*,11µM*,-5%,-77%
NC(=O)c1cccc(-c2ccnc3c2CC(C(=O)NCc2ccccc2)O3)c1 (configuration not stated),-38%,5µM*,-27%,1%,/
COc1cc(NC(=S)N2CCC(C(O)(c3ccccc3)c3ccccc3)CC2)cc(OC)c1,-37%,10µM*,4%,-5%,-28%
Cn1cc(-c2ccc(C(=O)Nc3cccc(Oc4ccccc4)c3)c3occc23)cn1,11µM*,15%,3%,6%,/
CCc1ccc(-c2nn(CC(=O)NC3CCCCC3)c3c2cnc2ccc(OC)cc23)cc1,/,8%,-6%,/,/
CCc1nnc2c3ccccc3nc(Nc3ccc(F)cc3C)n12,/,57%,4%,/,/
O=C(CSc1nc(-c2ccccc2)ns1)N1CCOCC1,4µM*,18%,-9%,-1%,20%
CCOC(=O)c1c(C)oc2nc(C)nc(NCc3ccc(OC)cc3OC)c12,-8%,13%,-39%,/,/
CC(C)(C)c1ccc(-c2nc(C#N)c(NCCCn3ccnc3)o2)cc1,-97%,-68%,-21%,19%,-76%
O=C(NNc1cc(Cl)cc(Cl)c1)C1CCC1,12%,5.6µM*,-19%,9%,-9%
SMILES,BRCA1 expr act,GLP1R inv ag,HEK293 tox,GLP-1R agonist,Integrin act MD
O=C(COC(=O)c1ccccc1NCCO)NCCc1ccccc1,65%,8%,-9%,15%,4%
N/C(Cc1cccs1)=N\OC(=O)COc1ccccc1Cl,13µM*,?,-1%,-1%,11%
Nc1nc(SCc2ccccc2)sc1C(=O)N1CCCCC1,2.2µM*,?,11%,22%,12%
COC(=O)c1c(C)nc(C)c(C(=O)OC)c1-c1cccs1,-22%,17%,12%,10%,-35%
CN1CCCC(C)(C(=O)Nc2cccc(Oc3ccccc3)c2)C1 (configuration not stated),-2%,13µM*,12%,3%,/
Cc1ccccc1OCC(O)Cn1nnc2ccccc21 (configuration not stated),13µM*,-1%,-7%,-2%,-11%
Cc1ccc(-n2nnnc2SCC(=O)NC(=O)Nc2ccc3c(c2)OCCO3)cc1,?,-23%,-11%,-1%,20%
O=C1NCCN1CCN1CCC(c2cn(-c3ccc(F)cc3)c3ccc(Cl)cc23)CC1,/,/,/,-7%,/
COc1ccccc1C1c2[nH]c3ccccc3c2C[C@H]2C(=O)N(C3CCN(Cc4ccccc4)CC3)CC(=O)N12 (some centres not stated),-42%,5.6µM*,-7%,-1%,-67%
C[C@@]12C(=O)OC(=O)[C@]1(C)C1CCC2O1,-72%,1.8µM*,?,-10%,/
N#CC1=C2C=Cc3ccccc3N2CCCC1=O,2.5µM*,31%,0%,21%,13%
CC(C)Cn1c(N2CCN(CC(=O)Nc3ccc(Cl)cc3)CC2)nc2ccccc21,-10%,10µM*,-24%,7%,-19%
COc1ccc(CCNC(=O)C(=O)NCC(c2cccs2)S(=O)(=O)c2ccc(C)cc2)cc1 (configuration not stated),/,17%,-9%,/,/
Cc1cccc(OCC(=O)Nc2ccc(O)c(-c3nc4ccccc4o3)c2)c1,3%,/,/,/,/
NC(=O)[C@@H]1CC2(CC(c3cccc(NC(=O)CC(c4ccccc4)c4ccccc4)c3)=NO2)CN1C(=O)COc1ccc(Cl)cc1 (some centres not stated),-60%,11µM*,-21%,2%,-5%
Cc1[nH]c2ccccc2c1C(=O)C(=O)Nc1ccc2c(c1)OCCO2,10µM*,1%,-24%,5%,1%
O=C(Cc1ccccc1)Nc1ccc(NC(=O)C2CCCCC2)nc1,9%,7.1µM*,-16%,5%,1%
O=C(CCNS(=O)(=O)c1ccc(Br)cc1)NCCc1ccc(Cl)cc1,-11%,10µM*,4%,5%,-21%
CN(Cc1ccccc1)S(=O)(=O)c1ccc2[nH]c3c(c2c1)CCCCC3,/,?,0%,/,/
COc1ccc(OC)c(NC(=O)C(C)n2nc(C)c3c(C)n(-c4ccccc4)nc3c2=O)c1 (configuration not stated),/,10%,1%,/,/
CNC(=O)CN(Cc1ccccc1)S(=O)(=O)c1ccc(Cl)cc1,4%,13%,4%,-1%,17%
CC(C)OC(=O)/C(=C\c1cccc2ccccc12)NC(=O)c1ccccc1,-24%,10µM*,5%,14%,-49%
S=C(c1ccc(-c2cccc(Cl)c2)o1)N1CCCCC1,?,?,-2%,15%,-3%
O=C(CBr)c1ccc(Oc2ccc(C(=O)C[n+]3cccc(Br)c3)cc2)cc1,-14%,/,/,/,/
